From the supplement of paper PMC10681739

Key:
ETS1 = molecular target: T1, ETS1 (UniProt P14921); assay: ETS1 binding intensity (PBM fluorescence), ETS1 alone (arbitrary fluorescence units); higher = stronger binding; settings: ETS1 concentration 1 nM; RUNX1 concentration 0 nM
T1 sequence: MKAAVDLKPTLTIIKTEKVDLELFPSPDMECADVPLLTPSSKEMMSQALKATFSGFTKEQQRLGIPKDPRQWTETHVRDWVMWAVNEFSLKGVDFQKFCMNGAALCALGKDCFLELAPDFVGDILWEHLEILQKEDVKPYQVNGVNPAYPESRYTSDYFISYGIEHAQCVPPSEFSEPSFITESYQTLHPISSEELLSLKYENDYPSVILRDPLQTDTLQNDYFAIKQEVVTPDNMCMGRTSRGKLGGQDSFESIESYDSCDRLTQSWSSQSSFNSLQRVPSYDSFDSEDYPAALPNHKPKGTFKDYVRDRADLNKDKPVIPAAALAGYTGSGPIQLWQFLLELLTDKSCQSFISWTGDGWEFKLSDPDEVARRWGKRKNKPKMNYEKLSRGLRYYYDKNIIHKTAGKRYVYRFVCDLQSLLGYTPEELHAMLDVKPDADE

RUNX1 [1] = molecular target: RUNX1 (UniProt Q01196); assay: RUNX1 binding intensity (PBM fluorescence), RUNX1 alone (arbitrary fluorescence units); higher = stronger binding; settings: RUNX1 concentration 2 nM; ETS1 concentration 0 nM
Procedure: (§1)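 Cooperative gcPBM on 36-bp genomic probes with neighbouring ETS1 and RUNX1 sites. Recombinant human RUNX1 (2 nM) was incubated alone or with ETS1 (25 nM) and detected with anti-RUNX1 antibody plus Alexa488 secondary. Values are medians over 4 replicate spots; the RUNX1+ETS1 data were normalised to the RUNX1-only data. The probes sit in constant array flanks that are not printed.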

RUNX1 [2] = molecular target: RUNX1 (UniProt Q01196); assay: RUNX1 binding intensity (PBM fluorescence) in presence of ETS1, normalised to RUNX1-only experiment (arbitrary fluorescence units); higher = stronger binding; settings: RUNX1 concentration 2 nM; ETS1 concentration 25 nM
Procedure: as §1
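Throughout, for RUNX1 binding intensity (PBM fluorescence) in presence of ETS1, normalised to RUNX1-only experiment: Full-length recombinant human ETS1 or RUNX1 bound to double-stranded 36-bp genomic probes on microarrays, detected by protein-specific primary antibody and Alexa488 secondary, spot fluorescence as median of four replicate spots.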
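Throughout, for RUNX1 binding intensity (PBM fluorescence), RUNX1 alone: Full-length recombinant human RUNX1 bound to double-stranded 36-bp genomic probes on a high-density microarray, scored as Alexa488 fluorescence per spot via anti-RUNX1 antibody, median of four replicate spots.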

RUNX1, sequence (Q01196 whole entry): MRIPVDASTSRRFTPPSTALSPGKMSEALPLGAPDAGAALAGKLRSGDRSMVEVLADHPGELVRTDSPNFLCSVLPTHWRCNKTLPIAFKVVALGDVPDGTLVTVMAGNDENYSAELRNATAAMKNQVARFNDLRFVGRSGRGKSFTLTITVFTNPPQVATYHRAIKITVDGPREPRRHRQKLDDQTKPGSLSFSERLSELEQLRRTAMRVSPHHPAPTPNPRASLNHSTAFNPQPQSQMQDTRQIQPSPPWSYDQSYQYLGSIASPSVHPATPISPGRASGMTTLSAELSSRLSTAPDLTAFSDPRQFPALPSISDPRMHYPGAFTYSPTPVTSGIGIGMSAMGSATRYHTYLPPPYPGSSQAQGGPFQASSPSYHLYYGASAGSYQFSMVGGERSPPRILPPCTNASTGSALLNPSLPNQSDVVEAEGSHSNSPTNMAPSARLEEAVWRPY

## CCCACTGCGCCAGGATGTGGTCAGGTCGGTGACGTT
ETS1
  ETS1 binding intensity: 1560
RUNX1 [1]
  RUNX1 binding intensity: 886
RUNX1 [2]
  RUNX1 binding intensity: 3410

## GGGTTGGGTGCCGGATGCGGTGAGTGAGGTTCTCAT
ETS1
  ETS1 binding intensity: 2930
RUNX1 [1]
  RUNX1 binding intensity: 917
RUNX1 [2]
  RUNX1 binding intensity: 4260

## GGACAGGAAGTTCCTGCAGCTTCTACCACAAACCTA
ETS1
  ETS1 binding intensity: 2450
RUNX1 [1]
  RUNX1 binding intensity: 829
RUNX1 [2]
  RUNX1 binding intensity: 1420

## CAAGCCAGGAAGAGGGCCCTCACCAGAAACCGCACT
ETS1
  ETS1 binding intensity: 407
RUNX1 [1]
  RUNX1 binding intensity: 907
RUNX1 [2]
  RUNX1 binding intensity: 1150

## TCAAGTTTGGTAACAGGATGTGGTAGGAGGAACACA
ETS1
  ETS1 binding intensity: 8320
RUNX1 [1]
  RUNX1 binding intensity: 747
RUNX1 [2]
  RUNX1 binding intensity: 1730

## GCCGCGAGTTCCGCCGGGTGGACCACAAATCCCGAG
ETS1
  ETS1 binding intensity: 373
RUNX1 [1]
  RUNX1 binding intensity: 831
RUNX1 [2]
  RUNX1 binding intensity: 904

## GCAGGACTTCCTGTGTTGTGCTAACCTCAAATTACA
ETS1
  ETS1 binding intensity: 975
RUNX1 [1]
  RUNX1 binding intensity: 859
RUNX1 [2]
  RUNX1 binding intensity: 2030

## TGAAGTACTAGTCAAGGATGTGGTTTTACATAGCAG
ETS1
  ETS1 binding intensity: 586
RUNX1 [1]
  RUNX1 binding intensity: 923
RUNX1 [2]
  RUNX1 binding intensity: 1340

## ACAGATCCAAGGAAGCATATCCCGCAAGCAACTGTT
ETS1
  ETS1 binding intensity: 460
RUNX1 [1]
  RUNX1 binding intensity: 797
RUNX1 [2]
  RUNX1 binding intensity: 875

## ATGAACCACTTCCTGTGTGTTCCCACAGAGGTCAGG
ETS1
  ETS1 binding intensity: 2670
RUNX1 [1]
  RUNX1 binding intensity: 742
RUNX1 [2]
  RUNX1 binding intensity: 7110

## CCCATTTCCTGCTCTCCAGAGTTAACCACTGAAGTC
ETS1
  ETS1 binding intensity: 815
RUNX1 [1]
  RUNX1 binding intensity: 1440
RUNX1 [2]
  RUNX1 binding intensity: 3490

## CAGAGGACAGGATGCCAACCCCAAAACCGCAGCGAC
ETS1
  ETS1 binding intensity: 733
RUNX1 [1]
  RUNX1 binding intensity: 4020
RUNX1 [2]
  RUNX1 binding intensity: 9280

## ATGCCTTCTTCCAGAGGATGTGGTCGCTACTAGTGG
ETS1
  ETS1 binding intensity: 1320
RUNX1 [1]
  RUNX1 binding intensity: 725
RUNX1 [2]
  RUNX1 binding intensity: 868

## GCTCTGGGTCACACAGGATGTGGTTTTTGAAGTTTG
ETS1
  ETS1 binding intensity: 8060
RUNX1 [1]
  RUNX1 binding intensity: 1210
RUNX1 [2]
  RUNX1 binding intensity: 10400

## AACCAAACAGCCACAGGAAGTGGTTTCTGTGATTCA
ETS1
  ETS1 binding intensity: 7840
RUNX1 [1]
  RUNX1 binding intensity: 840
RUNX1 [2]
  RUNX1 binding intensity: 1960

## GTGGGGCAGGATGTGCTTGCCTGGCTGCGGTTGGAC
ETS1
  ETS1 binding intensity: 2170
RUNX1 [1]
  RUNX1 binding intensity: 877
RUNX1 [2]
  RUNX1 binding intensity: 2230

## AGCAGGTATACCACTTCCTGTGGTTATCATTTGAGG
ETS1
  ETS1 binding intensity: 2330
RUNX1 [1]
  RUNX1 binding intensity: 966
RUNX1 [2]
  RUNX1 binding intensity: 6540

## AGGGAACAGGAAATGCAAAAAACCACAAGGGACAAG
ETS1
  ETS1 binding intensity: 2100
RUNX1 [1]
  RUNX1 binding intensity: 2050
RUNX1 [2]
  RUNX1 binding intensity: 15800

## GACACAAGAACAGCAGGATGTGGTCAGAGGCGTCGT
ETS1
  ETS1 binding intensity: 2610
RUNX1 [1]
  RUNX1 binding intensity: 722
RUNX1 [2]
  RUNX1 binding intensity: 3510

## TGCAGCCTATTTCCTCTAACCCGCAGATCCACTATG
ETS1
  ETS1 binding intensity: 536
RUNX1 [1]
  RUNX1 binding intensity: 1470
RUNX1 [2]
  RUNX1 binding intensity: 2250

## GTTAGCGTGATCGGAGGATGTGGTTTTCCTCCCTCT
ETS1
  ETS1 binding intensity: 1440
RUNX1 [1]
  RUNX1 binding intensity: 942
RUNX1 [2]
  RUNX1 binding intensity: 1930

## AGCCGTCATTCAGGATGTGGTGACAGACATGGAGAC
ETS1
  ETS1 binding intensity: 1200
RUNX1 [1]
  RUNX1 binding intensity: 769
RUNX1 [2]
  RUNX1 binding intensity: 1320

## GTAGGGAAGACGGGATGTGGGTTTTCAGCCGTGGCC
ETS1
  ETS1 binding intensity: 1220
RUNX1 [1]
  RUNX1 binding intensity: 730
RUNX1 [2]
  RUNX1 binding intensity: 2520

## GTCACAGGAAAGAAGGAGCCTCGCCTTAACCGCACC
ETS1
  ETS1 binding intensity: 447
RUNX1 [1]
  RUNX1 binding intensity: 1170
RUNX1 [2]
  RUNX1 binding intensity: 1310

## CACCCTCAACTTCCTGACCCATAAACCACAAGCTAT
ETS1
  ETS1 binding intensity: 468
RUNX1 [1]
  RUNX1 binding intensity: 6110
RUNX1 [2]
  RUNX1 binding intensity: 13100

## AACTGCCTGGTGGCCGGAAACCGCTGGAGGGAGGGC
ETS1
  ETS1 binding intensity: 4740
RUNX1 [1]
  RUNX1 binding intensity: 793
RUNX1 [2]
  RUNX1 binding intensity: 1130

## CCATCCAGGAAGCTTATGGTGCAACCGCAGTGTGCC
ETS1
  ETS1 binding intensity: 483
RUNX1 [1]
  RUNX1 binding intensity: 943
RUNX1 [2]
  RUNX1 binding intensity: 1620

## ATGAGCTATTTCCTGCCTTGTGGTCAGAGCCAGACT
ETS1
  ETS1 binding intensity: 1640
RUNX1 [1]
  RUNX1 binding intensity: 1050
RUNX1 [2]
  RUNX1 binding intensity: 4330
